Bioassay records: PubChem BioAssay, several laboratories
Beta cell apopt: beta cell apoptosis inhibition; AID 435005; hit rate 0.8% among 300,000; protection from apoptosis, % (test concentration not listed); INS-1E cytokine-induced death, ATP luminescence, 48 h; percent of positive-control rescue, neutral wells zero;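 active = Every replicate reaches about 75%, or at least half do and their mean reaches it too, limit read from the data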;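 note: higher means more ATP so stronger rescue from cytokine killing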
Mdm2-MdmX inh: inhibitors of human Mdm2/MdmX interaction; O15151+Q00987; SaOS-2 split-luciferase Mdm2/MdmX complementation, luminescence; inhibition, % at 8 µM; hit rate 3% among 330,000;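 active = inhibition of at least 50% at 8 µM in the primary screen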
Target sequence (O15151 whole entry, looked up): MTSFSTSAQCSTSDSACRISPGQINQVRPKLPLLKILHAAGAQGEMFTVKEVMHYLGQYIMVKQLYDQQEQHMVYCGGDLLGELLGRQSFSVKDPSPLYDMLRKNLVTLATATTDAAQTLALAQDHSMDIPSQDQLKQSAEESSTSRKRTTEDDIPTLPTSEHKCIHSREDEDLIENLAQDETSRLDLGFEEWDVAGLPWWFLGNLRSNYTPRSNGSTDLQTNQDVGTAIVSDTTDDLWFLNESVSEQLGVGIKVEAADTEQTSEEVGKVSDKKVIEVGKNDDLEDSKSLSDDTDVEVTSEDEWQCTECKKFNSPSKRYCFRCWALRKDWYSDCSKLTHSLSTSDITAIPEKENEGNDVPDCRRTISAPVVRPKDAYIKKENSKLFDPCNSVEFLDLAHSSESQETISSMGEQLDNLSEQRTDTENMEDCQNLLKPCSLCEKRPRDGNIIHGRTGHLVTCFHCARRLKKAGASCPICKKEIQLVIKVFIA
Target sequence (Q00987 whole entry, looked up): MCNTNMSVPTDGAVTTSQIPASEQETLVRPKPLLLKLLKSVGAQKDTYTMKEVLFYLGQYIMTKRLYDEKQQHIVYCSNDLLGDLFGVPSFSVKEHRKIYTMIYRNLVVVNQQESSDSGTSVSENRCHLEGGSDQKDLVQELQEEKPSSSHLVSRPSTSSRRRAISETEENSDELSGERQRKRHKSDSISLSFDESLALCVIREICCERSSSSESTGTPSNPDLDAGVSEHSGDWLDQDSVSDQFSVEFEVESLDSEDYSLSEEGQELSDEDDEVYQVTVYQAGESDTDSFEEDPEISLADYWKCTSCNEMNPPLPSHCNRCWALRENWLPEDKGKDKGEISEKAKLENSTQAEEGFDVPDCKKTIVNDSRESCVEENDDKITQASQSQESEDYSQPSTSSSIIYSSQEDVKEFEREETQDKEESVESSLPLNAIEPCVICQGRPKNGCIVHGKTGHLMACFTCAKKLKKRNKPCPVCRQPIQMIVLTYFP
NR3A LBD binder: NR3A (human) ligand-binding domain modulation; NR3A LBD differential scanning fluorimetry, Tm shift; 0% = protein alone, 100% = glycine-bound protein; AID 1259313; Tm shift relative to glycine control, % at 25 µM; hit rate 2.5% among 340,000;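 active = melting temperature shift of at least 10% of the positive control shift, at one fixed dose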
Gli-Sufu block: blocks Gli-Sufu signaling in a luciferase reporter | AID 588413 | Sufu-KO-LIGHT fibroblasts, Gli luciferase reporter luminescence | inhibition, % at 5 µM | hit rate 0.74% among 340,000;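 active = inhibition above about 55%, limit read from the data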
MPTP block: permeability transition pore inhibition. isolated mouse mitochondria, Ca2+ swelling absorbance, 30 min. inhibition, % at 10 µM. hit rate 1.4% among 360,000;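 active = inhibition of 50% or more, scaled per plate between neutral and stimulator controls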
CSC inhib: blocks cancer stem cells. AID 2717. inhibition, % at 7.5 µM. cancer stem cell-like cells viability, luminescence. hit rate 1.1% among 300,000; in the data active = inhibition above about 75%; tested in HMLE shEcad cells
Rh123 counter: mitochondrial membrane potential, counter-screen | shares compounds with MPTP block | isolated mitochondria, Rhodamine 123 fluorescence | inhibition, % at 10 µM | hit rate 78% among 5,000; in the data active = inhibition above about 22%
MPTP swell DR: dose response confirmation of mitochondrial permeability transition pore inhibitors; shares compounds with MPTP block; isolated mitochondria swelling, absorbance; IC50, µM; hit rate 58% among 780; in the data active = IC50 below about 20 µM
MPTP cs DR: counter-screen for mitochondrial permeability transition pore inhibitors, dose response; shares compounds with MPTP block; isolated mitochondria counterscreen, fluorescence read-out; IC50, µM; hit rate 49% among 780; AID 651564; in the data active = IC50 below about 80 µM
Of the large screens only hits and unclear results are named; the others gave an inactive call (follow-up assays come after a bar, where shown); ! = not active in a repeat. Compounds with a hit are over-represented: about 6.6% of the library has one in this group of screens.

CN(C)c1nn(C(=O)Nc2cccc(C(F)(F)F)c2)cc1-c1ccccc1	MPTP block 90.4 | Rh123 counter 100.7
COc1ccc(CN2C(=O)CS/C2=N/N=C/c2ccccc2)cc1	MPTP block 67 | Rh123 counter 65
COc1ccc(-c2ccc(C(=O)NCc3ccncc3)c3occc23)c(C)c1	MPTP block 92 (no result: Beta cell apopt, Mdm2-MdmX inh, NR3A LBD binder, Gli-Sufu block, CSC inhib) | Rh123 counter 112
CCn1c(SCc2ccccc2)nnc1-c1cccnc1	none
O=C(Nc1cccc(C(F)(F)F)c1)C1Cc2c(-c3ccccc3Oc3ccccc3)ccnc2O1 (stereo not drawn)	none (no result: Beta cell apopt, Mdm2-MdmX inh, NR3A LBD binder, Gli-Sufu block, CSC inhib)
O=C(CCN1C(=O)/C(=C/c2ccccc2)SC1=S)Nc1ccccn1	none
Cc1ccc(C(=O)Nc2ccc(N3CCCCC3)cc2)cc1	none (no result: CSC inhib)
COc1cccc(C(C)(O)c2nc(-c3cc4ccccc4o3)cs2)c1 (stereo not drawn)	MPTP block 88.4 (no result: Beta cell apopt, Mdm2-MdmX inh, NR3A LBD binder, Gli-Sufu block, CSC inhib) | Rh123 counter 96.0
Cc1ccc(Nc2nc(NCCCN3CCOCC3)nc(N)c2[N+](=O)[O-])cc1C	MPTP block 67 | Rh123 counter inactive | MPTP swell DR inactive | MPTP cs DR inactive
O=S1(=O)C[C@@H](N2CCN(c3ccccn3)CC2)[C@H](COCc2ccccc2)N1	none (no result: Beta cell apopt, Mdm2-MdmX inh, NR3A LBD binder, Gli-Sufu block, CSC inhib)
CCc1cc2cc(C)ccc2nc1SCC(=O)NC1CCCC1	none
COc1cccc(C(=O)Nc2ccc3c(c2)CCCN3C(=O)c2cccs2)c1OC	none
CC(=O)Nc1ccc(C(=O)N(C)C(C(=O)Nc2ccccc2)c2ccccn2)cc1 (stereo not drawn)	none
O=C(NCc1ccncc1)c1ccc(-c2ccc(F)c(F)c2)c2ccoc12	MPTP block 91 (no result: Beta cell apopt, Mdm2-MdmX inh, NR3A LBD binder, Gli-Sufu block, CSC inhib) | Rh123 counter 87
Cc1cccc2sc(NC(=O)CSc3nc4ccccc4o3)nc12	MPTP block 70 | Rh123 counter inactive | MPTP swell DR inactive | MPTP cs DR 6.1
COc1ccccc1Nc1nc(NCc2ccco2)c2ccccc2n1	MPTP block 71 | Rh123 counter 84
C[C@H](N=C1NS(=O)(=O)c2ccccc21)C(=O)OCc1cc([N+](=O)[O-])cc2c1OCOC2	none
COc1ccc(CN(C)S(=O)(=O)c2nnc(NC(=O)c3cccc(OC)c3)s2)cc1	none
CCc1ccc(/C=C\C(=O)N2CCc3ccccc3C2)cc1	MPTP block 61 | Rh123 counter 36
O=C(CCc1ccc(S(=O)(=O)NCCc2ccccc2)cc1)N1CCN(Cc2ccc3c(c2)OCO3)CC1	MPTP block 54 (no result: Beta cell apopt, NR3A LBD binder, Gli-Sufu block) | Rh123 counter 24
C=CCNCCCCOc1ccc(Br)cc1C	MPTP block 71 (no result: CSC inhib) | Rh123 counter inactive | MPTP swell DR 8.3 | MPTP cs DR inactive
CCOc1ccc(CCNC(=O)CN2C(=O)NC3(CCCCCC3)C2=O)cc1OCC	none (no result: CSC inhib)
CC(C)(C)c1cc(C(=O)NNC(=O)Nc2cccc(Cl)c2)n(Cc2ccccc2)n1	MPTP block 71 (no result: Beta cell apopt) | Rh123 counter 79
CNC(=S)N/N=C/c1cc(Br)cc(Br)c1O	MPTP block 88 | Rh123 counter 60
OC(c1ccco1)c1nc(-c2cccs2)cs1 (stereo not drawn)	none (no result: Beta cell apopt, Mdm2-MdmX inh, NR3A LBD binder, Gli-Sufu block, CSC inhib)
CCCc1cc(=O)oc2cc(C)cc(OC(=O)c3ccco3)c12	MPTP block 84 | Rh123 counter 88
Cc1ccc(NC(=O)CC(=O)c2ccc([N+](=O)[O-])cc2)cc1S(=O)(=O)Nc1cccc(Cl)c1	NR3A LBD binder 25, MPTP block 80 | Rh123 counter 55
Nc1ccc2nc(SCC(=O)Nc3ccc(N4CCOCC4)c(Cl)c3)sc2c1	NR3A LBD binder 18.3, MPTP block 58.2 | Rh123 counter inactive | MPTP swell DR 18 | MPTP cs DR 27.6
CO/N=C/C(=N\Nc1ccc(OC)cc1)C(=O)c1ccc(F)cc1	none (no result: Beta cell apopt)
CCOc1cc(CNCCO)cc(Br)c1OCc1ccccc1	MPTP block 89 | Rh123 counter inactive | MPTP swell DR 5.5 | MPTP cs DR 19
O=C(O)c1ccccc1C(=O)Nc1nccs1	none
CN1CCN(c2ccc(NC(=O)c3cccc(OCc4ccccc4)c3)cc2)CC1	MPTP block 107 | Rh123 counter inactive | MPTP swell DR 6.6 | MPTP cs DR inactive
Cc1cc(C(=O)NN)c2cc(Br)ccc2n1	none
Cc1ccc(C)c(S(=O)(=O)C(C#N)c2nc3ccccc3nc2N2CCOCC2)c1 (stereo not drawn)	MPTP block 53 | Rh123 counter 73
O=C(CNc1cc(S(=O)(=O)N2CCCC2)ccc1OCC(F)(F)F)Nc1cccc(C(F)(F)F)c1	MPTP block 51 | Rh123 counter 48
CC(=O)Nc1ccc(NC(=O)CSc2nc3ccccc3c(=O)n2CCCN2CCOCC2)cc1	none
OCCC1CN(Cc2cnc(-c3ccc(Cl)cc3)nc2)CCN1C1CCCC1 (stereo not drawn)	none
FC(F)(F)c1nc2nc(Cl)c(Cl)nc2[nH]1	none (no result: Beta cell apopt, Mdm2-MdmX inh, NR3A LBD binder, Gli-Sufu block, CSC inhib)
COc1cccc(C(=O)Nc2nnc(S(=O)(=O)N(C)Cc3ccc(F)cc3)s2)c1	MPTP block 56 | Rh123 counter 80
Nc1nc2c(C(=O)N3CCOCC3)nnn2c2ccccc12	none
Cc1cnc(C(=O)OCC(=O)Nc2ccccc2-c2ccccc2)cn1	none (no result: CSC inhib)
COc1cc2ncnc(NCc3ccco3)c2cc1OC	none
COCCCC/C(=N\OCCN)c1ccc(C(F)(F)F)cc1	MPTP block 82! | Rh123 counter inactive | MPTP swell DR 13 | MPTP cs DR inactive
Cc1csc(N(C(=O)c2cccc(S(=O)(=O)N3CCCC3)c2)c2ccccc2)n1	none
Clc1ccccc1OCCn1cnc2ccccc21	none (no result: Beta cell apopt, CSC inhib)
CCCOc1ccc(/C=N/NC(=O)c2ccc3c(c2)OCO3)c(OCCC)c1	none
O=[N+]([O-])c1ccc(O)c(Nc2ncnc3ccc(Br)cc23)c1	MPTP block 102 | Rh123 counter 85
CC(C)N=c1scc(-c2ccco2)n1/N=C/c1ccc(O)c(O)c1	MPTP block 63, CSC inhib 99 | Rh123 counter 42
O=C(N/C(=C/c1ccc(Br)cc1)C(=O)N1CCCC1=O)c1ccco1	none
O=C(Nc1cc(S(=O)(=O)Nc2ccccc2Cl)ccc1O)c1ccc(F)cc1F	MPTP block 59.4 | Rh123 counter 67.6
Cn1nc(C(C)(C)C)cc1NC(=O)Nc1cc(Cl)cc(Cl)c1	MPTP block 84.4 | Rh123 counter 73.2
CCCNC(=S)N1CCN(c2nc(-c3cccc(OC)c3)cs2)CC1	none
